High-throughput results: PubChem BioAssay, National Center for Advancing Translational Sciences (NCATS)
Rows were chosen to be rich in hits. Some 2.5% of all compounds tested hit in one or more screens of this group.
Marburg entry inh: qHTS for inhibitors of binding or entry into cells for Marburg Virus | Marburg virus pseudotyped entry inhibition, cell reporter | Potency, µM (series often up to 37.8 µM), hits mostly inhibitors | 300,000 tested, 1.8% active | AID 540276, 2011; calls by dose curve; tested in HEK293 cells
VACV Venus inh: qHTS for Stage-Specific Inhibitors of Vaccinia Orthopoxvirus: Venus Reporter Primary qHTS. Vaccinia virus Venus reporter expression, fluorescence. Potency, µM (series often up to 36.5 µM), actives largely listed as inhibitors. 330,000 tested, 0.46% active; calls by dose curve; tested in A549 cells; note: nearly all actives have a fitted effect of over 30% in size
Lassa entry inh: qHTS for Inhibitors of binding or entry into cells for Lassa Virus. 300,000 tested, 1.2% active. Lassa virus pseudotype entry inhibition, cell reporter. Potency, µM (titrated, usually from 37.9 µM), most hits filed as inhibitors; calls by dose curve; tested in HEK293 cells; note: nearly all actives have a fitted effect of over 50% in size
Vaccinia mCherry: qHTS for Stage-Specific Inhibitors of Vaccinia Orthopoxvirus: mCherry Reporter Primary qHTS; Vaccinia virus mCherry reporter infection, fluorescence; Potency, µM (titrated, usually from 36.5 µM), usual class: inhibitors; 310,000 tested, 0.63% active; AID 720579, 2013; calls by dose curve; tested in A549 cells; note: nearly all actives have a fitted effect of over 35% in size
Numbers stand for hits.

For CCOC(=O)CNC(=O)c1cc(-c2ccccn2)nc2c(C)c(Cl)ccc12 the results were Marburg entry inh 5µM, VACV Venus inh inactive, Lassa entry inh inactive and Vaccinia mCherry inactive.
CCOC(=O)CN1C(=O)[C@@]2(CC(C)=CC[C@@H](COc3ccccc3)O2)c2ccccc21 was read as Marburg entry inh inactive and Lassa entry inh inconclusive.
`COc1ccc(NS(=O)(=O)c2cc(NC(=O)c3ccco3)ccc2N2CCCCC2)cc1` gave Marburg entry inh 14.1µM, VACV Venus inh inconclusive, Lassa entry inh inconclusive and Vaccinia mCherry inconclusive.
For CSCCC(NS(=O)(=O)c1ccc(C)cc1)C(=O)N1CCN(C(c2ccccc2)c2ccccc2)CC1 (stereo not drawn) the results were Marburg entry inh inconclusive, VACV Venus inh inactive, Lassa entry inh 3.55µM and Vaccinia mCherry inconclusive.
`O=C(Nc1cnn(Cc2ccc(Cl)cc2)c1)c1ccc([N+](=O)[O-])cc1` gave Marburg entry inh 11µM, VACV Venus inh inconclusive, Lassa entry inh inconclusive and Vaccinia mCherry inconclusive.
Screening O=C(Cn1cc2ccccc2n1)N1CCOc2ccc(C(O)C3CCCCC3)cc2C1 (stereo not drawn) returned VACV Venus inh inactive and Vaccinia mCherry inactive.
`CCCC(=O)NC(c1ccccc1Cl)c1ccc2cccnc2c1O` (stereo not drawn) gave Marburg entry inh 0.891µM, VACV Venus inh inconclusive, Lassa entry inh inconclusive and Vaccinia mCherry 1µM.
O=C(C[n+]1csc2ccccc21)c1ccc(I)cc1 was read as VACV Venus inh inactive and Vaccinia mCherry inactive.
Screening O=C(N/N=C\c1cccc(OC(=O)c2ccco2)c1)c1ccc2c(c1)OCO2 returned Marburg entry inh inconclusive, VACV Venus inh inactive, Lassa entry inh 14.6µM and Vaccinia mCherry inactive.
Screening Cc1oc(-c2cccc(Cl)c2)nc1CN1CCC(C(=O)NC(C)C)CC1 returned Marburg entry inh inactive, VACV Venus inh inactive, Lassa entry inh inconclusive and Vaccinia mCherry inactive.
For O=S1(=O)c2ccc(Br)cc2-n2nncc2CN1Cc1ccc(C(F)(F)F)cc1 the results were Lassa entry inh inactive.
Screening Nc1ccc(N(c2ccccc2)c2ccc(N)cc2)cc1 returned Marburg entry inh inconclusive, VACV Venus inh 28µM, Lassa entry inh inactive and Vaccinia mCherry inconclusive.
For Cc1c(C(=O)N2CCCCCC2)sc2ncnc(NCC3CCCO3)c12 (stereo not drawn) the results were VACV Venus inh inactive and Vaccinia mCherry inactive.
Screening Cc1oc(-c2ccccc2)nc1Cn1cccc1C1=NC(c2ccccc2)CO1 (stereo not drawn) returned Marburg entry inh 20µM, VACV Venus inh inactive, Lassa entry inh inconclusive and Vaccinia mCherry inconclusive.
`Fc1ccc(Nc2nc(N3CCOCC3)c3ccccc3n2)cc1` gave Marburg entry inh 16µM, VACV Venus inh inactive and Lassa entry inh inconclusive.
`C[C@@H]1[C@H](c2ccccc2)OCCS(=O)(=O)N1Cc1ccccc1F` gave VACV Venus inh inactive and Vaccinia mCherry inactive.
For C/C(=N\NC(=O)c1ccc(Cl)cc1)c1ccccn1 the results were Marburg entry inh 0.89µM, VACV Venus inh inconclusive, Lassa entry inh 1.3µM and Vaccinia mCherry inconclusive.
CN(C)c1ccc(/C=N/NC(=O)CCc2c[nH]c3ccccc23)cc1 was read as Marburg entry inh inconclusive, VACV Venus inh inactive, Lassa entry inh 2µM and Vaccinia mCherry inactive.
Screening CCOc1ccc(NCc2nnc(SCC(=O)Nc3nc(-c4ccccc4)cs3)n2-c2ccccc2)cc1 returned Marburg entry inh inconclusive, VACV Venus inh inconclusive, Lassa entry inh inactive and Vaccinia mCherry 11µM.
For O=C(C[N+]12CN3CN(CN(C3)C1)C2)c1ccc(O)c(O)c1 the results were VACV Venus inh inactive and Vaccinia mCherry inactive.
Screening CCOC(=O)c1ccccc1NC(=O)Cn1c(-c2nonc2N)nc2ccccc21 returned Marburg entry inh 0.052µM and Lassa entry inh inconclusive.
`COc1cc(=O)n2c(c1C(=O)N(C)Cc1nonc1C)CCN(C(=O)C1C(C)(C)C1(C)C)CC2` gave VACV Venus inh inactive and Vaccinia mCherry inactive.
For COc1ccc(Nc2cc(C)nc3ccccc23)cc1 the results were Marburg entry inh inconclusive and Lassa entry inh inactive.
`Cc1ccc2nc(Cl)c3cc(C(=O)NCCCN4CCCC4)sc3c2c1` gave Marburg entry inh 10µM, VACV Venus inh inconclusive, Lassa entry inh inactive and Vaccinia mCherry inactive.
`COc1ccc(/C=C2\SC(=S)N(CCCC(=O)N3CCN(C)CC3)C2=O)cc1` gave Marburg entry inh inconclusive, VACV Venus inh inactive, Lassa entry inh inconclusive and Vaccinia mCherry inactive.
Screening CCOC(=O)C1(CCCc2ccccc2)CCN(Cc2cn(CC)nc2C)CC1 returned Marburg entry inh 8.9µM, VACV Venus inh inactive, Lassa entry inh inconclusive and Vaccinia mCherry inactive.
`CCOc1ccccc1CN1CCN(Cc2nc3c(s2)CCCC3)CC1CCO` (stereo not drawn) gave VACV Venus inh inactive and Vaccinia mCherry inactive.
`O=C(Cc1c[nH]c2ccccc12)N/N=C/c1ccc(F)cc1` gave Marburg entry inh inactive, VACV Venus inh inactive, Lassa entry inh inconclusive and Vaccinia mCherry inconclusive.
CO[C@H]1[C@H](NC(=O)c2ccco2)c2ccccc2C12CCN(Cc1cnc(N(C)C)s1)CC2 was read as VACV Venus inh inactive and Vaccinia mCherry inactive.
COc1ccc(C2CC(c3ccc4ccccc4c3)=NN2C(=O)CN2CCC(C(N)=O)CC2)cc1 (stereo not drawn) was read as Marburg entry inh inactive, VACV Venus inh inactive, Lassa entry inh inactive and Vaccinia mCherry inactive.
`Fc1ccc(Cn2cccc2C2=NC(c3ccccc3)CO2)cc1` (stereo not drawn) gave Marburg entry inh inactive, VACV Venus inh inactive, Lassa entry inh inactive and Vaccinia mCherry inactive.
For COc1cc2c(cc1OC)[C@@H]1O[C@](CCCCN3C(=O)c4ccccc4C3=O)(C2)Oc2c1c(=O)oc1ccccc21 the results were Marburg entry inh inactive.
Screening CCCCCCN(CCCCCC)C(=O)Cc1c(-c2ccc(F)cc2)[nH]c2ccccc12 returned Marburg entry inh 9.2µM, VACV Venus inh inactive, Lassa entry inh 9.2µM and Vaccinia mCherry inactive.
For CCCC(CCC)C(=O)Nc1ccc2c(c1)N(C(=O)CCN1CCN(C)CC1)c1ccccc1CC2 the results were Marburg entry inh 11µM, VACV Venus inh inactive, Lassa entry inh inactive and Vaccinia mCherry inactive.
CCc1ccc2nc(N(CCCN(C)C)C(=O)c3ccc(S(=O)(=O)N4CCCc5ccccc54)cc3)sc2c1 was read as Marburg entry inh inconclusive, VACV Venus inh inconclusive, Lassa entry inh 13µM and Vaccinia mCherry inconclusive.
For CC(=O)Nc1ccc(CNc2nc(NCc3cccs3)nc3ccsc23)cc1 the results were VACV Venus inh inactive and Vaccinia mCherry inactive.
Screening CN1CCN(C2=Nc3ccccc3Oc3ccc(Cl)cc32)CC1 returned Marburg entry inh 12µM, VACV Venus inh inactive, Lassa entry inh inactive and Vaccinia mCherry inconclusive.
For CCC(CC)COC(=O)C(C#N)c1nc2ccccc2nc1N1CCN(CC)CC1 (stereo not drawn) the results were Marburg entry inh 5.2µM and Lassa entry inh inconclusive.
